Gal4-VP16 FLuc: Gal4-VP16 reporter inhibition counter-screen. hit rate 3.5% among 310,000. AID 2546. Drosophila S2 Gal4-VP16 UAS-luciferase, luminescence, 20 h. Potency, µM (titrated, usually from 53.6 µM), inactives show top-dose activity, negative = inhibition, actives largely listed as inhibitors;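 note: Gal4-VP16 expression switched on by copper sulfate through the metallothionein promoter; % is set by controls: 0 for no effect and ±100 for the full control effect; nearly all actives have a fitted effect of over 50% in size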
ATXN viability: cell viability loss in ATXN counter-screen. Potency, µM (titrated, usually from 56.7 µM), most hits filed as cytotoxic. S2 cells (HEK-293 line with an ATXN2-luciferase reporter) viability, CellTiter-Fluor protease fluorescence, 24 h. hit rate 0.49% among 400,000; note: nearly all actives have a fitted effect of over 40% in size
RORg inh: inhibitors of mouse ROR gamma transcriptional activity; P51450; Drosophila S2 Gal4-RORgamma UAS-luciferase reporter, 20 h; Potency, µM (doses to about 53.6 µM), inactives show top-dose activity change, negative = inhibition, actives largely listed as inhibitors; hit rate 5.4% among 310,000; AID 2551; note: % is set by controls: 0 for no effect and ±100 for the full control effect; nearly all actives have a fitted effect of over 60% in size
Target sequence (P51450 whole entry, looked up, the tested form may be a part): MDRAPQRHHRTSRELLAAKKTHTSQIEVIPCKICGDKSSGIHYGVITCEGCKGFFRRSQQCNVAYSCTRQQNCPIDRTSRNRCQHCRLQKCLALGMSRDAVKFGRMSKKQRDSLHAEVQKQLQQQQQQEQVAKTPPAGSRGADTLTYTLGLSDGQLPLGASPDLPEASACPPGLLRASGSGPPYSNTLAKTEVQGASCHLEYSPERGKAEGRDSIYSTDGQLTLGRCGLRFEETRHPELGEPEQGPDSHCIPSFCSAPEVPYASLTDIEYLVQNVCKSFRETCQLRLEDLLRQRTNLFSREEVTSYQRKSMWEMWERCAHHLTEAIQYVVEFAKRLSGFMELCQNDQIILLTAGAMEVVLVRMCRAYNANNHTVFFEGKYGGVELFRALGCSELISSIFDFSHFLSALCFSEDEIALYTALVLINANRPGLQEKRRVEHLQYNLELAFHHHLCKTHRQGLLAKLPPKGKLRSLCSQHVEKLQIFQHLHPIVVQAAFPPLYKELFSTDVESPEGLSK
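Read-out: Photinus luciferase luminescence; inhibitors lower reporter signal. Insect Schneider cells with Gal4-ROR gamma fusion under metallothionein promoter, UAS reporter; 700 uM final copper sulfate induction, 20 hr, ambient temperature.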
TGFb inhibitor: blocks TGF-b signaling; HepG2 CAGA-GFP TGF-b/SMAD3 reporter, GFP fluorescence, 18 h; TGF-beta stimulated, 500 pg/mL final; Potency, µM (titrated, usually from 46.1 µM), without a hit: at the top dose activity, negative = inhibition, usual class: inhibitors; hit rate 1.2% among 410,000; note: % is set by controls: 0 for no effect and ±100 for the full control effect; nearly all actives have a fitted effect of over 65% in size
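TGF-beta reporter screen: HEPG2 CAGA-GFP, 1% FBS, 500 pg/mL TGF-beta final, 18 h; per-cell GFP summed per well; curves fitted and categorized by class.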
HepG2 tox: kills HepG2 cells in TGF-b inhibitor counter-screen; hit rate 0.76% among 410,000; Potency, µM (top dose mostly 46.1 µM), without a hit: at the highest dose activity change, negative = cytotoxicity, most hits filed as cytotoxic; HepG2 CAGA-GFP viability, ATP luminescence, 18 h
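HepG2 CAGA-GFP cells (1000/well, DMEM with 1% FBS) received compound, then TGF-beta at 500 pg/mL final, and were incubated 18 hours at 37 degrees C. Viability was read by CellTiter-Glo luminescence. Media-only wells were set as complete cell-killing and DMSO as no toxicity.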
ATXN2 expr inh: ATXN2 expression inhibition | Potency, µM (titrated, usually from 57 µM), without a hit: top-dose activity change, negative = inhibition, actives largely listed as inhibitors | hit rate 0.72% among 360,000 | HEK-293 ATXN2-luciferase reporter, luminescence, 24 h; note: % is set by controls: 0 for no effect and ±100 for the full control effect; nearly all actives have a fitted effect of over 55% in size
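qHTS (up to 57 uM final) was run with 24 h compound exposure of reporter cells at 37 °C. Each well was multiplexed: SteadyGlo luminescence measured ATXN2-luciferase expression after a fluorogenic Gly-Phe-AFC viability readout (25 uM final).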
An asterisk follows results filed as active; i = inactive; ? = inconclusive; nt = no result given; ! = not active in a repeat; [ ] = dose if it differs, or a comment. Compounds with a hit are over-represented: about 6.3% of the library has one in this group of screens. Calls come from the whole dose curve; as a rule, active = well fitted curve in the direction sought with a large enough effect; inconclusive = small, poorly fitted or top-dose-only effect, or another doubt; inactive = no such curve, though single readings can be large; an effect the other way counts as inactive or inconclusive. Potency is the fitted concentration of half-maximal effect.

SMILES | Gal4-VP16 FLuc | ATXN viability | RORg inh | TGFb inhibitor | HepG2 tox | ATXN2 expr inh
CCOC(=O)N1CCC(N2C(=O)c3ccccc3C2Nc2cc(OC)c(OC)c(OC)c2)CC1 (configuration not stated) | 2% | i | -5% | 4% | -23% | 3%
Cc1ccc2c(c1)COc1c3ccc(C(=O)NCC4CC4)cc3nn1-2 | -24% | ? | -39% | ? | -14% | ?
CNC(=S)N/N=C/c1ccc(-c2ccc(Cl)c([N+](=O)[O-])c2)o1 | 3.5µM* | i | 4.5µM* | 3% | 1% | 15%[11.3 µM]
COc1ccc(OC)c(/C=N\NC(=O)CC(=O)NCCc2ccccc2)c1 | 4% | i | -3% | 21% | 10% | -17%
CCOc1ccc(-c2c(C(=O)N/N=C/c3ccc(O)cc3)nnn2-c2nonc2N)cc1 | -4% | i | 5% | 3% | 7% | -5%
O=C(NNC(=S)NC(=O)c1ccccc1[N+](=O)[O-])c1ccccc1[N+](=O)[O-] | 7% | i | -27% | -2% | -8% | -8%
COc1ccc2nc3c(cc2c1)Cc1ccccc1-3 | 2.5µM* | nt | 2.5µM* | nt | nt | nt
C=CCc1cccc(/C=N/NC(=O)CCC(=O)Nc2ccc(C)cc2)c1O | ? | i | 1.6µM* | -42% | -39% | 14µM*
O=[N+]([O-])c1ccccc1/C=N\Nc1nccs1 | -14% | i | -32% | -17% | 32% | 11%
Cc1ccc(CSc2nc3ccc(NC(=O)CC(C)C)cc3s2)cc1 | nt | i | nt | -13% | -15% | -3%
COc1ccccc1NC(=O)c1ncn(-c2ccccc2)n1 | nt | nt | nt | nt | -21% | nt
CC/C(=N\NC(=O)c1ccc2c(c1)OCO2)c1ccccc1 | 1% | i | ? | -3% | -13% | 31%
CCCCN(CCCC)C(=O)CSc1nnc2n(C)c(=O)c3c4c(sc3n12)CCCC4 | 4.5µM* | ? | ? | -6% | 16% | ?
CCN(CC)c1ccc(NC(=O)C2CCN(S(=O)(=O)c3cnc[nH]3)CC2)c(C)c1 | nt | i | nt | -21% | -8% | -5%
CN(C)S(=O)(=O)c1cccc(NC(=S)Nc2cc(Cl)cc(Cl)c2)c1 | -2% | i | 31% | ? | -11% | ?
COc1cc(C(=O)Nc2nc(-c3cc(C)ccc3C)c(C)s2)ccc1OCC(=O)Nc1ccc(F)cc1 | 4% | i | 22% | ? | -2% | -13%
COc1cccc(CNC(=O)c2cc(Sc3cccc(Cl)c3)nc3ccccc23)c1 | nt | i | nt | 1% | -12% | 12%
C[C@@H]1CN([C@@H](C)CO)C(=O)c2cc(NC(=O)c3ccccc3)ccc2O[C@@H](C)CCCCO[C@@H]1CN(C)S(=O)(=O)c1ccc(F)cc1 | nt | ? | nt | -18% | -78% | -1%
S=c1[nH]nc(COc2ccccc2)n1/N=C/c1cccc(Br)c1 | -21% | i | -42% | -18% | -25% | -8%
S=C(NCc1ccccc1)N/N=C/c1cccs1 | 0.79µM* | nt | 0.4µM* | -7% | -13% | nt
CC(=O)c1ccc(NC(=O)CN2C(=O)CCc3cc(S(=O)(=O)N4CCC(C)CC4)ccc32)cc1 | nt | i | nt | ? | -1% | 14%
COc1cc(/C=N/NC(=O)c2ccc3c(c2)OCO3)ccc1O | 7.1µM* | i | 8.9µM* | 0% | 5% | 19%
COc1ccc(-n2c(-c3ccccc3)nc(=S)c3c2CCCC3)cc1 | ? | i | 14µM* | 14% | 0% | 0%
COC(=O)c1ccccc1NC1=C/C(=N\S(=O)(=O)c2ccc(C(=O)O)cc2)c2ccccc2C1=O | ? | 18µM* | ? | 8.9µM* | 16µM* | ?
CC1=NN(C(N)=S)C(=O)C1N=Nc1ccc(O)cc1 (configuration not stated) | ? | i | 4µM* | -17% | -4% | 15%
SMILES | Gal4-VP16 FLuc | ATXN viability | RORg inh | TGFb inhibitor | HepG2 tox | ATXN2 expr inh
COC(=O)C1CCN(c2csc3ccc(Cl)cc3c2=O)CC1 | nt | i | nt | -6% | -3% | 20%
COc1ccc(CC(=O)Nc2cccc(-c3nnc(-c4cccc(C)c4)o3)c2)cc1OC | 7.9µM* | ? | ? | 0% | 1% | -37%
CCOc1ccc(CCNC(=O)Cn2c(=O)c3cccn3c3ccc(F)cc32)cc1OCC | nt | nt | nt | -6% | -4% | nt
O=C(CSc1nnc(-c2cccc(F)c2)o1)Nc1nncs1 | ? | i | 13µM* | -4% | -55% | -11%
COc1ccccc1-c1cccc([C@@H]2C[C@H]3[C@H](CON3C)CN2Cc2ccccc2)c1 | nt | ? | nt | ? | -21% | -17%
CC(=O)N1c2ccc(S(=O)(=O)N3CCC(C(=O)Nc4cccc(Cl)c4)CC3)cc2CC1C (configuration not stated) | 11µM* | i | -31% | ? | 3% | nt
CCc1cccc(NS(=O)(=O)c2ccc3c(c2)CC(C)N3C(=O)C2CC2)c1 (configuration not stated) | nt | ? | nt | 7.1µM* | -29% | -39%
CCOC(=O)c1cc(C)n(CC2CCC(C(=O)Nc3ccc(OCC)cc3)CC2)c1C (configuration not stated) | nt | nt | nt | ? | -17% | nt
COc1ccc2[nH]c(C)c(CCNC(=S)Nc3ccccc3OC)c2c1 | -1% | i | 10µM* | -31% | -17% | nt
O=C1NC[C@H](CC2CCCCC2)N(CCc2cccc3ccccc23)C1=O | nt | i | nt | nt | nt | 1%
O=C(CCS(=O)(=O)c1ccc(F)cc1)Nc1nc(-c2ccccn2)cs1 | -22% | ? | 10µM* | ? | -2% | nt
N=c1c(C(=O)NCCN2CCOCC2)cc2c(=O)n3ccccc3nc2n1CCc1ccccc1 | 2% | i | -4% | -21% | -13% | 11%
O=C(C1CC1)N1CC[C@@H](Cn2c(-c3ccc(-c4ccc5occc5c4)cc3)nc3cnccc32)C1 | nt | nt | nt | nt | nt | -19%
O=C(N/N=C/C=C\c1ccco1)c1cccnc1 | ? | i | 13µM* | 4% | -10% | 11%
O=C(CCCn1c(=S)[nH]c2cc3c(cc2c1=O)OCO3)N1CCc2ccccc2C1 | ? | i | 13µM* | -10% | -28% | -13%
CCOc1ccc2nc(NC(=O)CSc3ccc(Cl)cc3)sc2c1 | ? | i | 11µM* | -1% | -11% | 18%

High-throughput results (PubChem BioAssay)
